HIF-2a inh: blocks HIF-2a reporter activity; 786-0 RCC cells HIF-2a reporter, luciferase luminescence, overnight; inhibition, % at 18.8 µM; actives 0.72% (n = 360,000); AID 624352;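 active = inhibition of the luminescence signal of 40% or more relative to plate controls, in a single-dose primary screen at 18.75 µM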
C8 TRAIL sens: caspase-8 TRAIL sensitization; actives 1% (n = 360,000); NB7+C8 cells + TRAIL, ATPlite viability luminescence; inhibition (viability loss, TRAIL sensitization), % at 10 µM; AID 624354;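 active = compounds causing at least 50% loss of cell viability in the single-dose screen, relative to plate controls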
TROY NFkB inh: blocks TROY-dependent signaling in reporter cells; Q293 LMP1-TROYcd NF-kB luciferase reporter, 4 h; inhibition, % at 10 µM; actives 0.98% (n = 360,000); AID 1347056;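 active = compounds whose plate-normalised and pattern-corrected inhibition of the luciferase reporter signal at the single screening dose is 50% or more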
aSyn 5UTR inh: 5' untranslated region of α-synuclein, MLPCN primary screen. alpha-synuclein 5'UTR reporter, inhibitor activity. inhibition, % (tested at 7.5 µM). actives 0.82% (n = 300,000); in the data active = inhibition above about 60%;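 also: H4 neuroglioblastoma cells stably carrying SNCA 5'UTR luciferase fusion; 0% = DMSO wells and 100% = positive control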
HSP90 inh: inhibitors of HSP90 luciferase refolding in rabbit reticulocyte lysate | actives 0.91% (n = 290,000) | inhibition, % at 5.6 µM | AID 1789 | luciferase refolding luminescence, 3 h;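 active = inhibition above the screen-wide mean plus 3 SD, computed separately per campaign, cut at about 16% in these data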;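 also: 0% = DMSO wells and 100% = 60 µM geldanamycin wells; inhibitors lower the luminescence because luciferase stays unfolded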
TWEAK Fn14 block: inhibitors of TWEAK-Fn14 interaction signaling; TWEAK-stimulated Fn14 reporter cells, luciferase luminescence, 8 h; inhibition, % at 10 µM; actives 2% (n = 360,000); in the data active = inhibition above about 50%
The depositor's hits bear a star; / = not tested or not shown. In the library only some 3.9% were active in any assay of this set; here they are far more common.

SMILES	HIF-2a inh	C8 TRAIL sens	TROY NFkB inh	aSyn 5UTR inh	HSP90 inh	TWEAK Fn14 block
CC1=C(C(=O)N(C(C)C)C(C)C)CC(CC(=O)NCc2cccs2)C(=O)N1CCCN1CCCC1=O (configuration not stated)	-10	-10	-3	/	/	-13
CN(C(=O)COC(=O)c1nc(Cl)c(Cl)c(Cl)c1Cl)C1CCS(=O)(=O)C1 (configuration not stated)	40	-4	57*	-210	-2	94*
CC(C)COc1ccc(-c2nnc(-c3ccco3)o2)cc1	-75	30	-12	86*	8	57*
O=C1c2ccccc2C(=O)c2c(NCc3cccnc3)cccc21	-150	7	-48	5	0	-11
O=C1c2[nH]nc(-c3ccccc3O)c2C(c2cccc(Cl)c2)N1Cc1ccco1 (configuration not stated)	31	4	24	9	1	29
CC(NC(=O)OC(C)(C)C)C(=O)Oc1cc2oc(=O)cc(-c3ccccc3)c2cc1Cl (configuration not stated)	-18	-17	46	6	3	71*
O=C(Oc1ccc(N(C(=O)c2ccncc2)S(=O)(=O)c2ccc(F)cc2)cc1)c1ccncc1	16	2	44	10	-2	41
CCc1ccc(N2C=C(C(=O)OC)C(c3cccc4ccccc34)C(C#N)=C2N)cc1 (configuration not stated)	-64	28	/	/	/	/
CCOC(=O)c1cnc2c(OC)cccc2c1N1CCN(c2ccccc2OC)CC1	7	6	-11	62*	1	11
O=C(OCn1ncc(Br)c(Br)c1=O)c1ccc(F)cc1	93*	95*	83*	64*	3	102*
CCCCOc1ccc(Br)cc1/C(C)=N/NC1=NCCN1	26	-3	31	121*	0	51*
Cc1cccnc1C(NC(=O)C1CCN(CCCOc2ccccc2)CC1)c1ccc(F)cc1 (configuration not stated)	-8	-20	-5	/	/	-7
CCOP(=O)(OCC)C(NC(=O)C(F)(F)F)c1ccccc1 (configuration not stated)	15	-9	63*	-4	0	8
CC(=O)c1c(C)oc2c1C(=O)c1ccccc1C2=O	17	39	28	-62	2	24
COC(=O)[C@]12CCCCC=C1N(CCC1=CCCCC1)C(=O)[C@H](CC(=O)NCc1ccccc1)C2	-2	2	13	/	/	17
Cc1ccc(C(=O)Nc2cccc(C(F)(F)F)c2)cc1Nc1cncnc1	9	-2	8	-11	-3	-3
COc1ccc(NC(=O)c2c(-c3c(Cl)cccc3Cl)noc2C)c(OC)c1	10	-29	15	9	-2	4
N#C/C(=C\Nc1ccc2c(c1)OCCO2)c1nc2ccccc2[nH]1	-202	27	66*	-65	6	61*
O=C(NCc1cccs1)c1ccc2sc(COCCO)nc2c1	-39	12	-13	/	/	19
CC1(C)c2[nH]c3ccccc3c2C[C@H]2C(=O)N(Cc3cccc(F)c3)C(=O)N21	23	-9	29	16	/	51*
CC(C)(C)OC(=O)CC1(C#N)c2ccccc2C(Br)=CN1C(=O)c1ccccc1 (configuration not stated)	6	7	-17	23	/	0
CC(C)CNC(=O)C1(C)CCCN1C(=O)CCc1cccs1 (configuration not stated)	7	0	-3	/	/	-23
CCOc1ccc2nc(NC(=O)c3cccc(N4C(=O)CCC4=O)c3)sc2c1	-79	56*	-34	/	/	12
Cc1cccc(Nc2nc(N)nc(CN3CCC(C(N)=O)CC3)n2)c1C	7	3	5	17	3	7
Cc1ccc2nc(N(CCCN(C)C)C(=O)c3cc(-c4cccs4)nc4ccccc34)sc2c1	-1	35	-11	67*	2	19
N#C/C(=C\c1cccc([N+](=O)[O-])c1)C(=O)NCc1cccnc1	36	-2	-22	-2	0	3
O=C(N/N=C/c1cccc(Oc2ccc([N+](=O)[O-])cc2[N+](=O)[O-])c1)c1cncc(Br)c1	2	-5	59*	8	-2	45
COc1ccccc1CNC(=O)C1(C)CCN1C(=O)Cc1ccc(-c2ccccc2)cc1 (configuration not stated)	13	29	15	/	/	17
O=S(=O)(c1ccc(Cl)cc1)N1CCSC1c1ccco1 (configuration not stated)	17	3	67*	-11	-2	3
Cc1ccc(C(c2c(NC(=O)c3ccco3)sc(C)c2C)N2CCOCC2)cc1 (configuration not stated)	16	12	38	/	/	70*
